In PubChem BioAssay (NCATS):
Calls of active or inactive are those of the source. Calls come from the whole dose curve; as a rule, active = well fitted curve in the direction sought with a large enough effect; inactive = no such curve, though single readings can be large or run the other way.

target: Alpha-galactosidase (Coffea arabica) (UniProt Q42656); experiment: Counterscreen for Glucocerebrosidase Inhibitors: qHTS Assay for Coffee Bean alpha-Galactosidase at pH 5.9 (AID 998); settings: coffee bean alpha-galactosidase enzyme assay; series mostly up to 76.9 µM
Sequence (Q42656 whole entry, looked up): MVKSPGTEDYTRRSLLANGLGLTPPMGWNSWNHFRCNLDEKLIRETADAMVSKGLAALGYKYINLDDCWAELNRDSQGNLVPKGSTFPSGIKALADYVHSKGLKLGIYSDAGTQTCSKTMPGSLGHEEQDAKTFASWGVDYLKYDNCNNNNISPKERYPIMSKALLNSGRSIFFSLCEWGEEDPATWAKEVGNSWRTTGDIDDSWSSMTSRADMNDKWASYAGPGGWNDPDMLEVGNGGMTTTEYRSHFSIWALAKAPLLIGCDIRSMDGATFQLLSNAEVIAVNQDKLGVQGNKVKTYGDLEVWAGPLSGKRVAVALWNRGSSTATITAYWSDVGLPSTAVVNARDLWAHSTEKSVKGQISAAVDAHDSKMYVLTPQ
Summary of the method: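 Enzyme 2 nM + cpd (0.7 nM–77 uM titration) + 4-MU-alpha-Gal 80 uM, pH 5.9 citrate/Tween-20, RT 20 min, NaOH/glycine stop pH 10, fluor 365/440. Normalized to no-enzyme and full-activity controls; Hill-fit AC50.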

| SMILES | outcome |
| --- | --- |
| CC[C@@H]1CN2CCc3cc(OC)c(OC)cc3[C@H]2C[C@@H]1C[C@@H]1NCCc2cc(OC)c(OC)cc21 | inactive |
| CC(=O)O[C@@H]1[C@H]([N+]2(C)CCCCC2)C[C@@H]2[C@@H]3CC[C@@H]4C[C@@H](OC(C)=O)[C@H]([N+]5(C)CCCCC5)C[C@@]4(C)[C@H]3CC[C@]21C | inactive |
| COc1ccc2c(c1)CCC1C2CC[C@]2(C)[C@H](NCCCCCCN3C(=O)C=CC3=O)CC[C@@H]12 (stereo partly drawn) | inactive |
